Compound activity as filed in PubChem.
Only some compounds are listed: those with a hit (about 8% of all), similar ones and a draw of the others.
MCF10A rereplic: DNA re-replication induction in MCF 10a cells. MCF 10A DNA re-replication, Hoechst nuclear intensity, 48 h. 350,000 tested, 2.9% active. Potency, µM (doses to about 46.1 µM), for inactives: at the top dose activity, positive = re-replication, most hits filed as activators. AID 624296; also: % of control where 0% means no effect; nearly all actives have a fitted effect of over 50% in size
KB-3-1 cytotox: kills parental KB-3-1 adenocarcinoma cells; KB-3-1 viability, CellTiter-Glo ATP luminescence, 72 h; Potency, µM (titrated, usually from 46.1 µM), actives largely listed as cytotoxic; 400,000 tested, 1.4% active; also: % is scaled to controls: 0 for no effect and ±100 for the full control effect; nearly all actives have a fitted effect of over 60% in size
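Here the drug-naive KB-3-1 line serves as comparator for MDR sub-line selectivity; cells received compound titrations, 72 h at 37 °C, then CellTiter-Glo readout.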
HT1080-NT tox: kills 2HG-producing HT-1080-NT fibrosarcoma cells. 360,000 tested, 1.6% active. Potency, µM (doses to about 46.1 µM), without a hit: top-dose activity, negative = less viability, actives largely listed as cytotoxic. HT-1080-NT fibrosarcoma viability, CellTiter-Glo ATP luminescence, 48 h. AID 686970;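 also: NT is the 2HG producing partner of a matched IDH1 knockdown line; 0% = DMSO-treated cells and -100% = media-only wells without cells; nearly all actives have a fitted effect of over 55% in size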
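Luminescent CellTiter-Glo readout after 48 hours of compound exposure at 37 degrees C defined viability of HT-1080-NT cells. Activity was normalized to DMSO wells and cell-free media wells; concentration-response curves were fitted and assigned curve classes.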
HT1080 IDH1KD tx: kills HT-1080 cells with IDH1 knockdown. 360,000 tested, 2% active. Potency, µM (doses to about 46.1 µM), for inactives: at the highest dose activity, negative = toxicity, most hits filed as cytotoxic. HT-1080 IDH1 knockdown viability, ATP luminescence, 48 h;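 also: 0% = DMSO wells and -100% = cell-free medium wells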
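Viability of IDH1-knockdown HT-1080 fibrosarcoma cells was assessed by CellTiter-Glo after 48 h at 37 °C with titrated compound; concentration-effect curves were classified by fit quality and response size.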
SW480 rereplic: inducers of DNA re-replication in SW480 colon cancer cells | SW480 DNA re-replication, Hoechst DNA content imaging, 48 h | Potency, µM (doses to about 46.1 µM), for the others: at the top dose re-replication activation, actives largely listed as activators | 340,000 tested, 1.8% active | AID 624297; also: % of control where 0% means no effect; nearly all actives have a fitted effect of over 55% in size
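DNA re-replication was detected as more nuclei of elevated Hoechst intensity after 48 hr exposure to compound (23 nL pinned per well of 250 cells).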
KB-V1 MDR tox: kills drug-selected multidrug resistant KB-V1 cells. Potency, µM (highest dose often 46.1 µM), usual class: cytotoxic. KB-V1 MDR cells viability, CellTiter-Glo, 72 h. AID 1347076. 400,000 tested, 3.4% active; also: % is scaled to controls: 0 for no effect and ±100 for the full control effect; nearly all actives have a fitted effect of over 60% in size
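Drug-selected KB-V1 cells, grown in DMEM lacking phenol red with 10% FBS, receive compound titrations; after three days at 37 degrees C, surviving cell ATP is quantified by CellTiter-Glo luminescence and responses normalized and curve-fitted.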
* marks the source's active call; other numbers are inactive results; i = inactive; ? = inconclusive; . = not tested or not shown; [ ] = remark or other dose. Calls follow the shape of the dose curve; as a rule, active = well fitted curve in the direction sought with a large enough effect; inconclusive = small, poorly fitted or top-dose-only effect, or another doubt; inactive = no such curve, though single readings can be large; an effect the other way counts as inactive or inconclusive. Potency is read from the fitted curve at half-maximal effect.

SMILES	MCF10A rereplic	KB-3-1 cytotox	HT1080-NT tox	HT1080 IDH1KD tx	SW480 rereplic	KB-V1 MDR tox
CN(C)c1ncnc2c1ncn2C1OC(CO)C(O)C1O (stereo not given)	?	8.2µM*	13µM*	13µM*	7.3µM*	?
CCc1ccccc1N(C)S(=O)(=O)c1cc(-c2cc(C)no2)ccc1OC	?	?	?	?	?	i
COc1ccc(/C=C(\C#N)C(=O)OCC(=O)NCc2ccccc2OC)cc1	-1%	i	-10%	-23%	-42%	i
CCOc1ccc(NC(=O)c2cc3cc4cc(OC)ccc4nc3s2)cc1	.	i	.	.	.	i
O=[N+]([O-])c1ccc(Cl)c(S(=O)(=O)/N=C(/Sc2ccc(Br)cc2)c2ccccc2)c1	.	?	.	.	.	i
COc1cc(NC(=O)c2ccc([N+](=O)[O-])o2)ccc1NC(=O)c1ccco1	16%	?	10%	19%	?	i
CCCNc1cc(C)oc(=O)c1C(=O)CC	-3%	i	0%	-7%	-1%	i
COc1cc(/C=N/Nc2ccc(C(=O)O)cc2)ccc1O	-1%	i	0%	-7%	-4%	i
COc1ccccc1-c1nnc2n1N=C(c1ccc(O)c(O)c1)CS2	?	?	0.21µM*	?	?	?
O=C(c1ccc2c(c1)OCCO2)C1CCN(C(=O)c2ccc(F)c(F)c2)CC1	2%	?	-2%	?	-4%	5.8µM*
CCOc1ccc(-c2nonc2NC(=O)COc2ccc(C)c(C)c2)cc1OCC	.	i	.	.	.	i
CC(=O)Nc1cccc(-c2ccnc3c2CC(C(=O)Nc2ccc4c(c2)OCO4)O3)c1 (stereo not given)	.	5.2µM*	?	2.3µM*	.	i
O=C(Nc1ccc(Br)cc1F)c1ncoc1-c1ccco1	.	i	.	.	.	i
Cc1ccc(S(=O)(=O)NC2=C(N3CCN(c4ccccc4F)CC3)C(=O)c3ccccc3C2=O)cc1	14%	?	14%	17%	1%	?
Cn1ncc2c(Nc3ccccc3Cl)nc(Nc3ccccc3Cl)nc21	18µM*	i	?	?	23%	i
O=S(=O)(c1ccccc1)N1CCC(O)(CN2CCN(c3ccccc3)CC2)CC1	2%	i	8%	5%	3%	i
O=C(Nc1cccc2ncccc12)c1ccc(OCc2ccccc2)cc1	1.5µM*	i	-23%	-17%	-33%	?
CCc1ccc(NS(=O)(=O)c2ccc3c(c2)oc(=O)n3C)cc1	-4%	i	-10%	-12%	-6%	i
CC1CCCCN1C(=O)CSc1n[nH]c(-c2ccccc2Cl)n1 (stereo not given)	.	i	.	.	.	i
Cc1cccc(Nc2nc(N)c([N+](=O)[O-])c(N3CCC(C)CC3)n2)c1	23µM*	?	?	?	?	?
COc1ccc(-n2ccnc2SCC(=O)Nc2cc(C)on2)cc1	15%	i	2%	-25%	?	?
O=C(Nc1nnc(S(=O)(=O)N2CCCc3ccccc32)s1)c1ccccc1Br	.	i	.	.	.	i
Oc1c(Br)cc(Br)cc1CNc1ccc(F)cc1	?	i	?	?	0%	i
CC(C)c1ccc(C2(C)NC(=O)N(C(C)C(=O)Nc3ccc(N4CCOCC4)cc3)C2=O)cc1 (stereo not given)	?	i	-14%	-15%	6.5µM*	i
Cc1ccc(NS(=O)(=O)c2ccc3[nH]c4c(c3c2)CCCCCC4)cc1	.	?	.	.	.	i
SMILES	MCF10A rereplic	KB-3-1 cytotox	HT1080-NT tox	HT1080 IDH1KD tx	SW480 rereplic	KB-V1 MDR tox
Cc1cnc(N2C(=O)c3ccc([N+](=O)[O-])cc3C2=O)s1	0%	i	17%	12%	-5%	i
CC1CCN(c2ccc(NC(=O)C3CCCN3S(=O)(=O)c3ccc(F)cc3)cc2)CC1 (stereo not given)	8%	i	-2%[9.24 µM]	-2%	-3%	i
CCOC(=O)CSc1nc2ccccc2n1CC(=O)N1CCN(c2ccccc2)CC1	-4%	i	7%	-11%	-2%	7.3µM*
COc1ccc(NC(=S)c2ccncc2)cc1	-45%	?	12%	-8%	?	18µM*
CCOC(=O)Cc1csc(NC(=O)c2ccc(Br)o2)n1	0%	i	13%	4%	-1%	i
CSc1ccc(Cl)c(C(=O)Nc2ccc(C)cn2)c1	?	?	?	?	26µM*	?
CCOC(=O)c1c(-c2ccc(C)cc2)csc1NC(=O)CCN1CC(C)OC(C)C1 (stereo not given)	21µM*	?	-17%	?	3%	?
CCOC(=O)c1ccc(NC(=O)CCc2nc(-c3cccc(C)c3)no2)cc1	?	?	-13%	-21%	12%	21µM*
O=C(Nc1ccccc1)N1CCN(Cc2ccc(Cl)cc2)CC1	-7%	i	7%	9%	?	i
Cc1cc(C)c(NC(=O)C2CCN(C(=O)N3CC(C)Oc4ccc(Cl)cc43)CC2)c(C)c1 (stereo not given)	.	i	.	.	.	i
Cc1cnn(CCC(=O)NNC(=S)Nc2ccccc2)c1	-19%	i	7.1µM*	8.9µM*	?	?
CCNC(=O)C1CCN(c2nc3ccccc3nc2C(F)(F)F)CC1	.	i	.	.	.	i
CCn1c(Cl)c(C=O)s/c1=N\S(=O)(=O)c1ccccc1	1.2µM*	?	13µM*	8.2µM*	15µM*	?
NC(=NCCc1ccccc1)NS(=O)(=O)c1ccc(F)cc1	11%	i	-9%	2%	-8%	16µM*
CCOC(=O)Sc1nc2ncncc2[nH]1	15%	i	-6%	-7%	2%	?
N=c1c(C(=O)NCc2ccco2)cc2c(=O)n3ccccc3nc2n1Cc1ccccc1	18µM*	?	-14%	-14%	15µM*	?
CCn1c(COc2ccc(=O)n(-c3ccccc3)n2)nnc1SCc1ccc(OC)cc1	1%	i	4%	1%	4%	18µM*
Cc1nn(C)cc1CN(C)C(=O)c1nn2c(c1Cl)NC(c1cccs1)CC2C(F)(F)F (stereo not given)	?	i	-18%	-14%	-3%	18µM*
CCCc1cc(C(=O)N/N=C/c2ccc(C)o2)c2ccccc2n1	?	?	?	21µM*	?	?
